# Source: PubChem
# This is a sample that favours compounds with a hit; in the whole collection about 1.8% have one here.
# Fam108B inh: Fam108B inhibition, counter-screen for RBBP9 inhibitors; recombinant Fam108B, FP-Rh probe fluorescence polarization; inhibition, % at 9.51 µM; actives 0.33% (n = 300,000);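 active means inhibition above the screen mean inhibition plus 3 SD, computed separately per campaign, cut at about 18% in these data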;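 further: inhibitors lower polarization as less probe binds the enzyme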
# LYPLA1 inh: blocks human lysophospholipase 1, a PME1 counter-screen | O75608 | recombinant LYPLA1, FP-Rh probe fluorescence polarization | inhibition, % at 5.9 µM | actives 0.16% (n = 320,000) | AID 2174;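 active means inhibition above the mean of all tested compounds plus 3 SD, set per campaign, cut at about 14% in these data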;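 further: inhibitors block serine hydrolase probe labeling of LYPLA1 so polarization falls; 0% = enzyme with DMSO and 100% = wells lacking LYPLA1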
# Target sequence (O75608 whole entry, looked up): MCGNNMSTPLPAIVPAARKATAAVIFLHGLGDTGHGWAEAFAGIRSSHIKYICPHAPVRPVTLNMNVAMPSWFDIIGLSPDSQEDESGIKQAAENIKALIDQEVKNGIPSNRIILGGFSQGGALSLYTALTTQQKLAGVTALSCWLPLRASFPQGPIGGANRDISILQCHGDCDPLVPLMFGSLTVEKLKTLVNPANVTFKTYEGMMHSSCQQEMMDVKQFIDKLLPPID
# PME-1 inh: blocks human protein phosphatase methylesterase 1 | Q9Y570 | recombinant PME-1, FP-Rh probe fluorescence polarization | inhibition, % at 5.9 µM | actives 0.53% (n = 320,000) | AID 2130;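 active means inhibition above the campaign mean of all compounds plus 3 SD, cut at about 26% in these data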;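 further: competitive labeling of PME-1 active site by serine hydrolase directed probe; 0% = PME-1 with DMSO and 100% = wells lacking PME-1 enzyme; inhibitors block probe labeling so polarization falls and inhibition rises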
# LYPLA2 counter: blocks human lysophospholipase 2, a PME1 counter-screen; O95372; recombinant LYPLA2, FP-Rh probe fluorescence polarization; inhibition, % at 5.9 µM; actives 0.38% (n = 320,000); AID 2177;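 active means inhibition above the screen-wide mean plus 3 SD, limit set per campaign, cut at about 26% in these data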;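 further: 0% = LYPLA2 with DMSO and 100% = wells lacking LYPLA2 enzyme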
# Target sequence (O95372 whole entry, looked up): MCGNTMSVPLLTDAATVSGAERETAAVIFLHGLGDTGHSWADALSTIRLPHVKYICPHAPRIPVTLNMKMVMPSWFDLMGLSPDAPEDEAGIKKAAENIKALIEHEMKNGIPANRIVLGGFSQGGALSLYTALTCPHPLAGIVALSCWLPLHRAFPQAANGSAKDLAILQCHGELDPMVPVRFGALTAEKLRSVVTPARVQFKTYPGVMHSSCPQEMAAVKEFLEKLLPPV
# PAD4 inh: blocks human protein arginine deiminase 4; actives 0.41% (n = 330,000); recombinant PAD4, RCA probe fluorescence polarization; inhibition, % at 6.36 µM; Q9UM07;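 active means percent inhibition above a cutoff equal to the mean of all tested compounds plus 3 SD, cut at about 15% in these data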;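 further: 0% = PAD4 with RCA probe and DMSO and 100% = probe without PAD4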
# GSTO1 counter: GSTO1 inhibition, counter-screen for RBBP9 inhibitors; P78417; recombinant GSTO1, activity-based probe fluorescence polarization; inhibition, % at 5.96 µM; actives 1.1% (n = 300,000);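 active means inhibition above the campaign mean inhibition plus 3 SD, cut at about 35% in these data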;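 further: 0% = GSTO1-1 with DMSO and 100% = wells lacking GSTO1-1 enzyme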
# Target sequence (P78417 whole entry, looked up): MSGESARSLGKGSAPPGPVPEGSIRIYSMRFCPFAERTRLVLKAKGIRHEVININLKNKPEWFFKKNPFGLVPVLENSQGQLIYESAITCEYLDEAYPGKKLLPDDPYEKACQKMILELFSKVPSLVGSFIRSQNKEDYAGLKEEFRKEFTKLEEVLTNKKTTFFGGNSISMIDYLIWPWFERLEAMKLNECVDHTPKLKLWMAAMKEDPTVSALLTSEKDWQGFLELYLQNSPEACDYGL
# Fam108b confirm: confirmation of mouse Fam108b serine hydrolase inhibitors. shares compounds with Fam108B inh. recombinant Fam108b, FP-Rh probe fluorescence polarization. inhibition, % at 9.51 µM. actives 44% (n = 930);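 active means inhibition above a limit from the primary screen, the mean over all compounds plus 3 SD, cut at about 19% in these data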;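 further: 0% = median of active Fam108b wells and 100% = catalytically dead S170A mutant; inhibitors free the probe so polarization falls as inhibition rises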
# Fam108b inh: mouse ABHD17B inhibition | inhibition, % at 20 µM | recombinant Fam108b, gel-based ABPP, fluorophosphonate probe | AID 588649 | actives 44% (n = 260) | shares compounds with Fam108B inh; in the data active means inhibition above about 40%
# Starred values were filed as active, the others as inactive; · = not tested or not shown; ! = not active in a repeat.
SMILES,Fam108B inh,LYPLA1 inh,PME-1 inh,LYPLA2 counter,PAD4 inh,GSTO1 counter,Fam108b confirm,others
O=C(CC(=O)c1ccccc1)Nc1cccnc1,0.7,-0.4,-4.8,-2.8,0.8,-1.6,·,
COc1ccc(C(=O)NC(=S)Nc2ccccc2N2CCOCC2)cc1[N+](=O)[O-],-0.9,-0.1,7.6,12.3,-3.2,-7.6,·,
CCCCNC(=O)c1sc(=S)n2c1[nH]c(=O)c1ccccc12,26.8*,5.2,16.7,6.7,-1.5,-109.8,32.4*,Fam108b inh=25.0
Cc1ccc(NC(=O)NC(=O)N(C(C)C)S(C)(=O)=O)nc1,0.2,-1.3,-10.4,7.5,-5.2,12.2,·,
CN(CC(=O)O)S(=O)(=O)c1cccs1,1.2,2.7,1.3,-6.1,-8.7,1.8,·,
O=c1c(Cl)c(Cl)cnn1Cc1ccc(F)cc1,0.1,1.4,-0.4,4.3,-0.2,9.2,·,
COc1ccc(CN2C(=O)NC3(CCCCCC3)C2=O)cc1F,-4.6,-1.6,-3.0,4.0,-2.4,0.4,·,
O=[N+]([O-])c1ccc2[nH]c(O)c(N=NC3CCS(=O)(=O)C3)c2c1 (stereo unspecified),-3.1,-0.4,-0.1,-1.7,1.4,6.5,·,
Fc1ccccc1COc1ccc(Br)cc1CNCc1cccnc1,-1.3,-1.7,4.8,-1.4,-0.8,-2.6,·,
CC1=NN(c2ccccc2)C(=O)/C1=C\c1cc(C)n(-c2ccccc2)c1C,2.2,-0.1,-12.1,-9.6,-2.5,12.6,·,
Cc1[nH]c2ccccc2c1/C=N/NC(=O)c1cccc(S(=O)(=O)Nc2cccc(C(F)(F)F)c2)c1,40.5*,-9.7,20.6,-16.9,0.5,-30.5,32.0*,
Cc1cc2c(N=O)c(NO)ccc2[nH]1,32.7*,4.6,48.8*,9.3,-5.3,21.6,9.5,
Cc1cc(NN=Cc2c(O)ccc3ccccc23)nc(-c2ccccc2O)n1,·,·,·,·,·,·,·,Fam108b inh=95.0*
CCOC(=O)/C(=C/Nc1ccc(F)c(F)c1)[N+](=O)[O-],5.7,1.9,-2.7,-5.3,4.0,3.9,·,
COc1ccc(/C=N/NC(=O)c2cc3c(OC)ccc(OC)c3[nH]2)cc1O,30.5*,4.9,39.6*,14.1,-3.1,3.9,17.2,
COc1cccc(CN2CC(C(=O)NCCn3cccn3)CCC2=O)c1 (stereo unspecified),-0.7,3.3,4.4,2.7,-1.5,4.2,·,
CN(c1ccccc1)c1ccc(/C=C(\CCC(=O)O)c2nc3ccccc3s2)cc1[N+](=O)[O-],20.2*,6.2,10.9,23.1,8.0,34.3,13.8,
Cn1c2ccccc2c2cc(C=NNC(=O)c3cc(O)ccc3O)ccc21,·,·,·,·,·,·,·,Fam108b inh=85.0*
CN(C)c1ccc(NC(=O)CSc2nc(N)c(C(=O)Nc3ccc(N(C)C)cc3)s2)cc1,19.3*,-13.0,20.0,1.1,2.0,19.7,-5.8,
Cc1cccc(NC(=O)/C(C#N)=C/c2ccc(Cl)cc2)n1,19.2*,-1.2,4.0,-0.7,6.7,27.4,-1.0,
O=C(O)C(Cc1ccc(O)cc1)N1C(=O)C2CCCCC2C1=O (stereo unspecified),2.2,0.6,-3.0,0.5,-2.0,-0.7,·,
CCC(=O)c1ccc(OCC(=O)OCC(=O)NCC2CCCCC2)cc1,-0.1,-1.1,-2.0,0.8,-0.7,3.9,·,
Cc1cccnc1Nc1nc(-c2ccc(O)cc2O)cs1,18.3*,0.3,22.9,-4.8,-5.0,16.5,10.2,
COc1ccc2c(c1)CCc1cnc(N)nc1-2,5.9,0.0,3.3,-3.3,-0.3,2.4,·,
CN(C)S(=O)(=O)c1cccc(NC(=O)c2c[nH]c3ccccc23)c1,125.7*,-14.7,-14.6,-34.1,2.5,-8.3,-18.5,
SMILES,Fam108B inh,LYPLA1 inh,PME-1 inh,LYPLA2 counter,PAD4 inh,GSTO1 counter,Fam108b confirm,others
COc1cc(/C=N/NC(=O)c2cc3ccccc3[nH]2)ccc1O,20.4*,-6.0,36.0*,1.4,-0.9,-9.1,18.7*,
COc1ccc(OC)c(Nc2nc(-c3sc(N)nc3C)cs2)c1,21.0*,-2.1,12.6,3.2,-10.8,11.3,17.4,
Cc1cccc2c(N=O)c(O)[nH]c12,27.5*,7.2,53.1*,12.1,-8.5,-5.2,24.1*,
O=C(OCc1ccc(F)cc1)c1ccc2c(c1)-c1ccccc1C2=O,0.2,-2.5,0.3,-3.6,1.3,-3.2,·,
O=C(c1ccc(OCCN2CCCCC2)cc1)c1c(-c2ccc(O)cc2)sc2cc(O)ccc12,20.7*,-7.8,6.0,-1.2,-3.1,-45.5,24.0*!,
O=C(O)CC(C(=O)O)N1C(=O)/C(=C/C=C/c2ccco2)SC1=S (stereo unspecified),34.1*,-4.4,-33.7,-9.5,-4.1,36.7*,4.4,
CCC(Oc1ccccc1OC)C(=O)Nc1ccc2c(c1)OCO2 (stereo unspecified),-3.1,-4.2,-3.6,-3.0,4.6,0.7,·,
Cc1cccc2c(N=Nc3ccc(S(=O)(=O)Nc4ccc(Cl)cc4)cc3[N+](=O)[O-])c(O)[nH]c12,20.2*,-9.4,23.0,-1.6,-6.3,-40.6,-22.5,
CN(C)S(=O)(=O)c1cccc(NC(=S)NC(=O)C2CCCCC2)c1,-1.9,-1.3,0.3,4.7,-2.5,-1.5,·,
Cc1cccc(S(=O)(=O)Nc2cccc3c2C(=O)c2ccccc2-3)c1,-0.7,-7.0,-2.4,-12.5,0.1,-10.7,·,
CN1C(=O)c2cccc(NCCCN3C(=O)c4ccccc4C3=O)c2C1=O,-2.8,4.8,0.9,3.5,-3.2,4.2,·,
O=C(NCCc1ccccc1)c1ccc2c(=O)[nH]c3c(C(=O)NCC4CCCO4)sc(=S)n3c2c1 (stereo unspecified),34.3*,5.2,22.8,14.2,-4.8,10.9,35.5*,Fam108b inh=20.0
Cc1cccc(NC(=O)/C(C#N)=C/c2cccc([N+](=O)[O-])c2)n1,24.9*,2.4,2.7,5.0,1.9,30.5,21.4*,
Fc1ccc2nc(Nc3nc4cc5c(cc4s3)OCO5)sc2c1,39.7*,-4.7,52.5*,-9.6,-3.8,-0.4,45.7*,Fam108b inh=95.0*
CCC1CCCCN1C(=O)Cn1c(C(=O)OC)cc2ccsc21 (stereo unspecified),-2.6,1.0,-3.2,-5.0,-2.7,3.7,·,
NS(=O)(=O)c1ccc(Nc2nc(-c3ccc(O)cc3O)cs2)cc1,22.6*,-9.3,11.8,0.0,-3.2,8.1,98.6*,Fam108b inh=35.0
CCOC(=O)c1c(C)nc2c(c1-c1ccccc1)C(=O)c1ccccc1-2,3.7,3.1,4.9,5.7,-5.2,-1.3,·,
CCOC(=O)c1c(CN2CCN(C)CC2)n(C)c2cc(Br)c(OC)cc12,-2.8,-2.5,-3.4,1.1,-1.5,-3.0,·,
